These results are taken from PubChem BioAssay.

Experiment [1] in a line: Her2 expression decrease, cell viability multiplex – SKBR3 breast tumor cells, AlphaScreen, ATP viability, primary screen (AID 461;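 active = Her2 level under about 52% in both replicate screens, with viability over 70% of control, limit read from the data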;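 as to Her2 level: lower value means less Her2 protein in the cells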;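 as to viability: percent of carrier control wells set as 100% viability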). The note with it: SKBR3 Her2 protein level, 18-24 h, measured here: SKBR3 viability, ATP luminescence, at 10 µM. On the technique in general: In Alpha technology, singlet oxygen from a donor bead excites a nearby acceptor bead.
In experiment [2] the target is Receptor tyrosine-protein kinase erbB-2 (Homo sapiens) (UniProt P04626). The experiment is described as above. The note with it: 18-24 h, at 10 µM, stronger effect = lower value.
Chain of Receptor tyrosine-protein kinase erbB-2 (Homo sapiens) (P04626 whole entry, looked up): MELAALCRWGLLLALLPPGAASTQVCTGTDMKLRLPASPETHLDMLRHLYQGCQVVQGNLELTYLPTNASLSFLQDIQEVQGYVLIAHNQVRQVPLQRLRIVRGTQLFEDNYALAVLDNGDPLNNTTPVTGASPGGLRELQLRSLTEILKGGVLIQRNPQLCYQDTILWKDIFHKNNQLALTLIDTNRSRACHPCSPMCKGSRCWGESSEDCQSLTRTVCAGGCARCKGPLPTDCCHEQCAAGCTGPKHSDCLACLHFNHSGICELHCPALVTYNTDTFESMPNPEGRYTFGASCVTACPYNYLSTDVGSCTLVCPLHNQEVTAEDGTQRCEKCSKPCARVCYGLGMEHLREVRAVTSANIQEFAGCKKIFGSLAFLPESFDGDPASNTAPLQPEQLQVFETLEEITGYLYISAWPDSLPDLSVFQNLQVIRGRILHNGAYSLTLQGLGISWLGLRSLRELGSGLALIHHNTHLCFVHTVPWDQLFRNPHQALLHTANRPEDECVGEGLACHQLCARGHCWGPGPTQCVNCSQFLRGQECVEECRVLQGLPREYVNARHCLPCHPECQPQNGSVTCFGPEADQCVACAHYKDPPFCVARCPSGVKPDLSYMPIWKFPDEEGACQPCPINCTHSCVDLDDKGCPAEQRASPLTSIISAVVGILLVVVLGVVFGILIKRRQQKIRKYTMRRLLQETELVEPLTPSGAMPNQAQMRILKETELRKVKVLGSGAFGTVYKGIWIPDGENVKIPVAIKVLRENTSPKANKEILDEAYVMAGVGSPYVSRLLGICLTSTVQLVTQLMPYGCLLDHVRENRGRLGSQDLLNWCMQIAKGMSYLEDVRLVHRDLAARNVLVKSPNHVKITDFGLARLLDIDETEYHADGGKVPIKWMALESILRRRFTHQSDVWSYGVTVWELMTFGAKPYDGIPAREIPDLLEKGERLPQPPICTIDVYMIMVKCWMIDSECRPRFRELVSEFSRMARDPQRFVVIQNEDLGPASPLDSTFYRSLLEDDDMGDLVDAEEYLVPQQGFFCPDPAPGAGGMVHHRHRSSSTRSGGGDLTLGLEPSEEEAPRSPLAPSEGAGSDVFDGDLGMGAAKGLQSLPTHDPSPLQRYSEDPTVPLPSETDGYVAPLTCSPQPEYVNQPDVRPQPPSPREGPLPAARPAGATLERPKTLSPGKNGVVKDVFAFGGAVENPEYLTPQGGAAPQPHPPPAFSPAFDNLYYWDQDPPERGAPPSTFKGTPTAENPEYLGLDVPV
Experiment [3] is described as follows: reduced viability of SK-BR-3 breast cancer cells – cell-based, 24 h, human, pilot screen (AID 572;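 active = viability at or below 10% of carrier control in both of two separate runs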;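 also: compound exposure lasted between 18 and 24 h rather than exactly 24 h; 100% = carrier-treated control wells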). The note with it: SK-BR-3 viability, CellTiter-Glo luminescence, at 10 µM, stronger effect = lower value. On the technique in general: Cellular ATP, detected with luciferase, serves as a proxy for viable cell number.
The nature of experiment [4]: HUVEC growth inhibition – cell-based, human, primary screen (AID 575;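 active = viability at or below 30% in both replicate assays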;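 also: 100% = median of untreated cell wells with 0.1% DMSO on each plate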). The note with it: HUVEC proliferation, CellTiter-Glo luminescence, 72 h; at 10 µM; stronger effect = lower value.
Experiment [5] is described as follows: H69AR cell proliferation blockers – human, duplicate replicates, primary screen (AID 580;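 active = viability at or under a set limit in both replicates, limit being median viability minus 3 SD, cut at about 48% in these data, passing the limit was not always enough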;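 also: 100% = mean luminescence of untreated wells and 0% = no signal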). The note with it: H69AR lung tumor cells viability, ATP luminescence, 72 h; at 10 µM; stronger effect = lower value.
A short description of experiment [6]: MRP1 drug-resistance reversers in H69AR cells – cell-based, doxorubicin co-treatment, pilot screen (AID 601). The note with it: CellTiter-Glo, 72 h, at 10 µM; for differential viability (reversal): stronger effect = higher value.
The nature of experiment [7]: yeast transport mutant growth inhibition pilot in 384-well plates, post-Golgi transport modulator project (AID 636; in the data active = inhibition above about 31%). The note with it: absorbance 615 nm, about 18 h, stronger effect = higher value.
Experiment [8] can be described thus: growth suppression of yeast trafficking mutant, preliminary HTS, modulators of trafficking downstream of Golgi apparatus project, 1536-format plate, OD 615 nm (AID 637; in the data active = inhibition above about 30%). The following applies: yeast transport mutant growth, absorbance 615 nm, 18 h; stronger effect = higher value.
A short description of experiment [9]: S. cerevisiae growth inhibition in permissive medium (OD615), pilot counter-assay for S. cerevisiae lifespan shortening project, permissive growth control (AID 705;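 active = growth inhibition above 25% in both replicates, a cutoff set 3 SD above the mean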). The note with it: OD615, 24 h, at 10 µM, stronger effect = higher value.
Experiment [10] in a line: S. cerevisiae growth inhibition in restrictive medium, OD615, pilot screen, restrictive growth control, yeast lifespan reduction project (AID 706;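 active = growth inhibition above a set limit, 3 SD over mean compound inhibition, in both replicates, cut at about 43% in these data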;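 also: modified DeaD lifespan yeast strain shifted to restrictive glucose medium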). The following applies: OD615, 48 h, at 10 µM, stronger effect = higher value.
Experiment [11] in a line: doxorubicin toxicity protection in MRP-1 cells – H69AR cells, CellTiter-Glo, duplicate, MRP-1 activator project, pilot screen (AID 807;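 active = viability increase at or above a cutoff of the median across tested compounds plus 3 SD, cut at about 8.5% in these data, passing the limit was not always enough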;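 also: compound pretreatment 18-22 h then 72 h combined with doxorubicin; 0% = doxorubicin alone and 100% = vehicle without doxorubicin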). The note with it: H69AR viability with doxorubicin, CellTiter-Glo luminescence; at 10 µM; stronger effect = higher value.
Experiment [12] in a line: viability of HCT116 without oncogenic beta-catenin – human colon tumor cells, pilot screen (AID 823;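 active = cell viability at or below a set limit in both duplicate runs, the limit being the all-compound median minus 4 SD, cut at about 23% in these data, passing the limit was not always enough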;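 also: 0% = wells killed by 20 µM Hyamine and 100% = untreated DMSO cell wells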). The note with it: HCT116 beta-catenin knockout viability, CellTiter-Glo, 60 h; at 10 µM; stronger effect = lower value.
A short description of experiment [13]: viability of PTEN-null HCT116 cells – cell-based, HCT116 clonal line, CellTiter-Glo, pilot screen (AID 824;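 active = viability at or below 27.92% in each of two runs, the all-compound median minus 4 SD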;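 also: 0% = 20 µM Hyamine control and 100% = vehicle cell control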). The following applies: HCT116 PTEN-deleted viability, 60 h, at 10 µM, stronger effect = lower value.
The nature of experiment [14]: RAM pathway blockade in budding yeast – dse1pr::URA3 reporter, 5-FOA selection, pilot screen (AID 869;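 active = inhibition over a set limit, the all-compound mean plus 3 SD, in both replicate runs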;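 also: 0% = DMSO wells with no growth and 100% = 10 µM 1-NA-PP1 with full growth; RAM network block rescues cells from 5-FOA so hits raise OD615 growth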). The following applies: S. cerevisiae dse1pr::URA3 5-FOA growth, OD615, 2 d; at 10 µM; stronger effect = higher value; strain carries analog-sensitive mutant Cbk1 kinase.
Experiment [15] can be described thus: RAM signaling pathway blockade in yeast – S. cerevisiae, Pdr1DBD-CYC8 efflux-inhibited sensitized strain, primary screen (AID 1298;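 active = RAM network inhibition above 8.4% in each of two replicates, 3 SD over the compound average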;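 also: 0% = DMSO untreated cells without growth and 100% = 10 µM 1-NA-PP1 full growth; higher means more yeast growth rescued from 5-FOA killing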). The note with it: S. cerevisiae cbk1-as DSE1-URA3 strain, 5-FOA growth OD615, 2 d; at 50 µM; stronger effect = higher value.
[16] abbreviates: H69AR cells + 2 uM doxorubicin, measured here: viability with 2 uM doxorubicin, stronger effect = lower value.
Setting [17] is: H69AR cells, compound alone cytotoxicity.

Structures are written as SMILES. Results filed as inconclusive are left out. Activity calls are given as the source filed them.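 The calls were made as follows, unless noted: active = viability loss from added drug above about 55%, and viability with drug at most 40%, in both replicates (limit read from the data, passing the limit was not always enough); inconclusive = both conditions met in only one replicate; inactive = neither replicate meets both conditions.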

The term viability denotes a read-out of living cells in per cent, often relative to untreated cells. What is called inhibition is the drop in the measured response relative to a control, in per cent. On to `O=C1CCCc2c1cc(C(=O)NCCCN1CCOCC1)c(=O)n2-c1ccc(Cl)cc1`, for which the viability in experiment [1] was 97%; in [3] it was 97% (inactive); in experiment [4], 89.9% (inactive); in experiment [5], 93.1% (inactive); in [6] (setting [16]), 82.5%; in experiment [6] (setting [17]) it was 93.1%. Further, the viability in experiment [12] is 100% (inactive); in experiment [13] it was 104% (inactive). Moreover, the Her2 level in [2] was 95.5% (inactive). Moreover, in [6] (H69AR cells + 2 uM doxorubicin), the differential viability (reversal) was 10.6% (inactive). In addition, the inhibition in [7] is -5.07% (inactive); in [8], 0.83% (inactive); in experiment [14], 1.44% (inactive). The growth inhibition in [9] was -14.6% (inactive); in experiment [10], -19.1% (inactive). In experiment [11], the viability increase is -2.29% (inactive). Also, in experiment [15], the RAM network inhibition is 2% (inactive).

For the molecule `Oc1c(C(c2ccccc2)N2CCc3ccccc3C2)sc2ncnn12` (stereo not given), the viability in experiment [1] was 87.5%; in experiment [3], 87.5% (inactive); in [4] it was 74.4% (inactive); in experiment [5], 85% (inactive); in [6] (setting [16]), 85.1%; in experiment [6] (setting [17]), 85%. For the same molecule, the results for the viability in [12] and in experiment [13] were 97.1% (inactive) and 93.3% (inactive), respectively. Besides, the Her2 level in [2] is 82.5% (inactive). For the same molecule, the differential viability (reversal) in experiment [6] (H69AR cells + 2 uM doxorubicin) is -0.02% (inactive). Also, the inhibition was -2.69% (inactive) in experiment [7], -2% (inactive) in experiment [8] and 1.78% (inactive) in experiment [14]. The growth inhibition in experiment [9] is 7.92% (inactive); in experiment [10], 8.2% (inactive). Also, the viability increase in experiment [11] was 3.99% (inactive). Moreover, the RAM network inhibition in experiment [15] was 4.48% (inactive).

With `CCOCCCNC(=O)C(NC(=O)c1ccccn1)c1ccc(C)cc1` (stereo not given), the viability in experiment [1] is 94.5%; in [3], 94.5% (inactive); in experiment [4], 104% (inactive); in experiment [5] it was 106% (inactive); in [6] (setting [16]), 97.3%; in experiment [6] (setting [17]), 106%. Further, the viability is 108% (inactive) in experiment [12] and 97.3% (inactive) in experiment [13]. Also, in experiment [2], the Her2 level was 120% (inactive). Moreover, the differential viability (reversal) in experiment [6] (H69AR cells + 2 uM doxorubicin) is 8.57% (inactive). Moreover, the inhibition in [7] is -2.6% (inactive); in [8], 1.9% (inactive); in [14] it was 0.07% (inactive). Moreover, the growth inhibition in experiment [9] is -4.42% (inactive); in experiment [10] it was 1.57% (inactive). Besides, the viability increase in experiment [11] is -0.13% (inactive). The RAM network inhibition in [15] is 0.36% (inactive).

Turning to `Cc1cc(OCC(=O)NCCO)cc(C)c1Cl`, the viability in [1] is 99%; in experiment [3] it was 99% (inactive); in experiment [4] it was 76% (inactive); in [5] it was 96.4% (inactive); in experiment [6] (setting [16]), 87.6%; in experiment [6] (setting [17]) it was 96.4%. The viability is 99.1% (inactive) in [12] and 99.6% (inactive) in [13]. In [2], the Her2 level is 120% (inactive). Besides, the differential viability (reversal) in experiment [6] (H69AR cells + 2 uM doxorubicin) was 8.84% (inactive). Also, the inhibition in [7] is 1.56% (inactive); in experiment [8] it was -1.67% (inactive); in [14], 1.37% (inactive). Moreover, the growth inhibition in [9] is -15% (inactive); in [10], 0.385% (inactive). In addition, the viability increase in experiment [11] was -0.21% (inactive). For the same molecule, the RAM network inhibition in experiment [15] is 6.24% (inactive).

For `CCOC(=O)N1CCC(NC(=O)c2cc(C(=O)NC3CCCC3)ccc2CO)CC1`, the viability is 97.5% in experiment [1]; 97.5% (inactive) in experiment [3]; 97.4% (inactive) in experiment [4]; 92.8% (inactive) in [5]; 87.3% in experiment [6] (setting [16]); 92.8% in experiment [6] (setting [17]). For the same molecule, the viability in experiment [12] was 92.1% (inactive); in experiment [13], 90.2% (inactive). Also, the Her2 level in experiment [2] was 104% (inactive). The differential viability (reversal) in experiment [6] (H69AR cells + 2 uM doxorubicin) was 5.52% (inactive). The inhibition in experiment [7] is -6.8% (inactive); in experiment [8], 6% (inactive); in experiment [14], 1.87% (inactive). Moreover, the growth inhibition was 3.62% (inactive) in [9] and -3.18% (inactive) in experiment [10]. For the same molecule, in [11], the viability increase is -0.72% (inactive). The RAM network inhibition in experiment [15] was 1.13% (inactive).
